Consider 21 compounds from PubChem BioAssay (NCATS).

SMILES strings stand for the structures. Values joined by “and” are separate entries in the source; they are usually repeats but may differ in a detail not shown here. Equal values may be shown once. Results filed as inconclusive are left out. Active and inactive are the calls of the source. Unless noted, the call rests on the fitted dose curve; in most records, active means well fitted curve in the direction sought with a large enough effect; inconclusive means small, poorly fitted or top-dose-only effect, or another doubt; inactive means no such curve, though single readings can be large; an effect the other way counts as inactive or inconclusive.

The nature of assay [1]: qHTS Assay for Lipid Storage Modulators (AID 1519; calls by dose curve; on activity change, negative = inhibition: on the % scale 0 is the no-effect control and ±100 the full control effect). Particulars: Drosophila S3 cells, BODIPY lipid droplet/cell ratio, laser cytometry, cells loaded with oleic acid. Put shortly:
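Cells seeded at 5,000 per well were treated with compounds over a concentration series and loaded with oleic acid (400 uM, as added). Lipid droplet fluorescence (488 nm excitation, 500-530 nm channel) was read by laser-scanning cytometry and normalized to 20 uM Triacsin C.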

A short description of assay [2]: Cell Viability - LYMP1-002 - Assay at 40 hr (AID 994).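 Further: 0% = DMSO only and full inhibition = 92 µM tetraoctylammonium bromide; nearly all actives have a fitted effect of over 60% in size.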 Particulars: LYMP1-002 lymphoblastoid cell viability; series mostly up to 92.2 µM. In a few lines: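 LYMP1-002 human lymphoblastoid cells (2500/well, complete medium) were treated with compounds for 40 hr at 37 C. Intracellular ATP was measured by CellTiter-Glo luminescence, and AC50 values came from Hill-equation fits of concentration-response data; tetraoctylammonium bromide was the positive control.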

Assay [3] concerns the target alpha-glucosidase (Oryza sativa, rice) (UniProt Q653V4). In words: Counterscreen for Glucocerebrosidase Inhibitors: qHTS Assay for Rice alpha-Glucosidase at pH 5.0 (AID 997).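 Further: 0% = full activity with enzyme and -100% = basal without enzyme.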 The conditions noted are these: rice alpha-glucosidase enzyme activity; series mostly up to 76.9 µM. In a few lines:
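Rice alpha-glucosidase (4 nM final) with 400 uM 4-methylumbelliferyl-alpha-D-glucopyranoside in citrate buffer pH 5.0, 20 min at room temperature, stopped at pH 10; fluorescence 365/440 nm, compounds 0.7 nM–77 uM, AC50 from Hill fits.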
For orientation: A counterscreen serves to expose hits that act by an unwanted route or on another target.

The target in assay [4] is DNA repair nuclease/redox regulator APEX1 (Homo sapiens) (UniProt P27695). In words: qHTS Validation Assay for Inhibitors of the Human Apurinic/apyrimidinic Endonuclease 1 (APE1) (AID 1705;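 further: TAMRA fluorescence gain over two minutes as APE1 cuts a quenched THF abasic duplex; on the % scale 0 is the no-effect control and ±100 the full control effect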). Particulars: purified APE1 endonuclease activity, fluorescence, titration; series mostly up to 57.1 µM. Put shortly: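 Human APE1 was preincubated with compound for 15 min at room temperature, then 50 nM (final) THF-abasic double-stranded DNA substrate bearing 5'-TAMRA and 3'-BHQ-2 was added. Incision-driven fluorescence rise (ex 525/em 598 nm) was read kinetically.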
Chain of DNA repair nuclease/redox regulator APEX1 (Homo sapiens) (P27695 whole entry, looked up): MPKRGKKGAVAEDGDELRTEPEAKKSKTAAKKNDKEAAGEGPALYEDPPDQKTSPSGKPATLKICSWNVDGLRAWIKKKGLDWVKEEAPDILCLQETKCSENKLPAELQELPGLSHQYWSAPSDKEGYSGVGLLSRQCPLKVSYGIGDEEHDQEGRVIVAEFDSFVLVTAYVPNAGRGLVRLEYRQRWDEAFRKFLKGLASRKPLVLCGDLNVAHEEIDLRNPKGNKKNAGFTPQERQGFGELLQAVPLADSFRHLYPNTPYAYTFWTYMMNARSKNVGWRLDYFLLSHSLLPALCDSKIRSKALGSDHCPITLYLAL
For orientation: Quantitative high-throughput screening tests each substance at several concentrations.

A short description of assay [5]: Counterscreen for APE1 Inhibitors: Fluorescent Dye Displacement Validation Assay (AID 1707).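 Further: plate controls were ThO with dsDNA and no compound for no effect and ThO without dsDNA for full effect.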 The conditions noted are these: fluorescent dye displacement from DNA; series mostly up to 57.1 µM. Put shortly: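 Assay buffer: Tris-HCl pH7.5 with 50mM NaCl, 2 mM MgCl2, 0.01% Tween-20. Dye 250 nM, duplex 50 nM final. Readout: decrease in ThO endpoint fluorescence, 480 nm excitation, 540 nm emission.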

Assay [6] has as its target Endonuclease 4 (Escherichia coli (strain K12)) (UniProt P0A6C1). Description: Counterscreen for APE1 Inhibitors: qHTS Validation Assay for Inhibitors of Endonuclease IV (AID 1708). Further: on the % scale 0 is the no-effect control and ±100 the full control effect. Particulars: E. coli endonuclease IV, DNA cleavage fluorescence; series mostly up to 57.1 µM. In a few lines:
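E. coli EndoIV at 2 nM final, preincubated 15 min at room temperature with compound, then 50 nM TAMRA/BHQ-2 THF abasic-site duplex added. Buffer: 50 mM Tris-HCl pH 7.5, 50 mM NaCl, 2 mM MgCl2, 1 mM DTT, 0.01% Tween-20. Kinetic fluorescence increase, third minus first read.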

Assay [7] is described as follows: qHTS for differential inhibitors of proliferation of Plasmodium falciparum line 7G8 (AID 1815).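 Further: parasite growth measured after three days of incubation; plate controls were vehicle wells for no effect and reference inhibitor wells for full effect.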 The conditions noted are these: Plasmodium falciparum 7G8 proliferation inhibition; series mostly up to 28.7 µM.
Assay [8] can be described thus: qHTS for differential inhibitors of proliferation of Plasmodium falciparum line GB4 (AID 1816).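 Further: parasite growth measured after 72 h incubation; 0% = vehicle DMSO and -100% = reference inhibitor.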 The conditions noted are these: series mostly up to 28.7 µM.
Assay [9] is described as follows: qHTS for differential inhibitors of proliferation of Plasmodium falciparum line 3D7 (AID 1876).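 Further: parasite growth measured after three days of culture; 0% = vehicle wells and -100% = reference inhibitor wells.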 Particulars: P. falciparum 3D7 proliferation inhibition; series mostly up to 28.7 µM.
Assay [10] is described as follows: qHTS for differential inhibitors of proliferation of Plasmodium falciparum line D10 (AID 1877).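 Further: parasites grown with compound for 72 h before DNA staining; plate controls were vehicle wells for no effect and reference inhibitor wells for full effect.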 The conditions noted are these: series mostly up to 28.7 µM.
[11] abbreviates: measured here: cell count channel max response.
The mark [12] stands for this setting: measured here: lipid channel max response.

As to `O=C(O)c1ccccc1C(=O)Nc1ccc(S(=O)(=O)Nc2nccs2)cc1`, the results for the activity change, negative = inhibition in assay [1] (at 25.7 µM (top of the series)) and in assay [1] (at 57.5 µM (top of the series)) were -0.565% (inactive) and 12.9% (inactive), respectively. Also, the max response in assay [1] (setting [11]) was -5.87% and 21%; in assay [1] (setting [12]), -9.76% and 42%.
On to `O=C1C(c2[nH]c3ccccc3c2O)=Nc2ccccc21`, for which the compound was called inactive in assay [2].
On to `CN1C(C)(C)CCCC1(C)C`, for which the compound was classed as inactive in assay [3], in [4], in [5], in assay [6], in [7] and in assay [8]. Further, the compound was called inactive in assay [9] and in assay [10]. For the same compound, the activity change, negative = inhibition in assay [1] (at 25.7 µM (top of the series)) is 0.627% (inactive); in [1] (at 57.5 µM (top of the series)), 10.8% (inactive). In addition, the max response in assay [1] (setting [11]) is 4.18% and 13.7%; in assay [1] (setting [12]), 5.5% and 25.7%.
On to `O=C(c1ccccc1)C(O)c1ccccc1` (centres undefined), for which, in [2], the compound was called inactive.
As for `Cn1c([N+](=O)[O-])cnc1COC(N)=O`, the activity change, negative = inhibition in assay [1] (at 25.7 µM (top of the series)) is 1.17% (inactive); in assay [1] (at 57.5 µM (top of the series)), 7.17% (inactive). In addition, the max response in assay [1] (setting [11]) was -1.45% and 4.32%; in assay [1] (setting [12]), -3% and 14.5%.
Regarding `NC(N)=NS(=O)(=O)c1ccc(N)cc1`, the activity change, negative = inhibition was -0.993% (inactive) in assay [1] (at 25.7 µM (top of the series)) and 6.41% (inactive) in [1] (at 57.5 µM (top of the series)). Also, the max response is 1.84% and 2.06% in [1] (setting [11]); -0.509% and 12.7% in assay [1] (setting [12]).
As to `CCN(CC)C(=O)c1cccc(C)c1`, the compound was called inactive in assay [2]. Besides, in [1] (at 57.5 µM (top of the series)), the activity change, negative = inhibition is 7.23% (inactive). Moreover, the max response in [1] (setting [11]) was found to be 15.5%; in [1] (setting [12]), 28.9%.
Consider `FC(F)(F)C(Cl)Br` (centres undefined), for which the compound was classed as inactive in assay [2].
On to `CC(=O)Nc1ccc(C(=O)O)cc1`, for which the result in assay [2] was inactive.
Take `Cc1c(N(C)C)c(=O)n(-c2ccccc2)n1C`: in assay [2], the result was inactive. In addition, in [1] (at 25.7 µM (top of the series)), the activity change, negative = inhibition was -4.33% (inactive). The max response in [1] (setting [11]) was -0.692%; in assay [1] (setting [12]), -4.11%.
As to `CC1CC(OC(=O)c2ccccc2O)CC(C)(C)C1` (centres undefined), the compound was classed as inactive in assay [2]. In [1] (at 57.5 µM (top of the series)), the activity change, negative = inhibition is 7.41% (inactive). In addition, the max response in [1] (setting [11]) was 1.44%; in assay [1] (setting [12]) it was 9.79%.
Take `CC(=O)Nc1cccc(O)c1`: in [2], the compound was called inactive. For the same compound, in assay [1] (at 57.5 µM (top of the series)), the activity change, negative = inhibition is 14.9% (inactive). Further, the max response came out at 10% in [1] (setting [11]) and 23.8% in [1] (setting [12]).
As for `Cc1cc(=O)[nH]c(=S)[nH]1`, in [2], the call was inactive.
As to `O=C1c2cccc(O)c2C(=O)c2c(O)cccc21`, the result in assay [2] was inactive. The activity change, negative = inhibition in [1] (at 57.5 µM (top of the series)) is -5.01% (inactive). The max response in [1] (setting [11]) was 2.23%; in assay [1] (setting [12]) it was -1.3%.
As to `CCCCCCCC(=O)OCC(COC(=O)CCCCCCC)OC(=O)CCCCCCC`, the compound was called inactive in assay [2].
For `CCCCOC(=O)c1ccc(N)cc1`, the call in assay [2] was inactive. Further, the activity change, negative = inhibition in assay [1] (at 25.7 µM (top of the series)) was 0.621% (inactive). Further, the results for the max response in assay [1] (setting [11]) and in assay [1] (setting [12]) were -14.7% and -12.8%, respectively.
Take `CCCC(O)C(CC)CO` (centres undefined): the result in assay [2] was inactive.
As for `Cc1c(NC(=O)c2cccnc2)c(=O)n(-c2ccccc2)n1C`, the activity change, negative = inhibition in assay [1] (at 25.7 µM (top of the series)) is -1.84% (inactive); in assay [1] (at 57.5 µM (top of the series)) it was 5.04% (inactive). Further, the max response in assay [1] (setting [11]) is 3.68% and 18.2%; in assay [1] (setting [12]) it was 4.21% and 26.8%.
For the compound `Nc1ccc(S(=O)(=O)c2ccc(N)cc2)cc1`, the result in [2] was inactive. Further, the activity change, negative = inhibition in assay [1] (at 25.7 µM (top of the series)) was -0.694% (inactive). Also, the max response came to 4.2% in [1] (setting [11]) and 4.3% in [1] (setting [12]).
Regarding `CC(=O)NS(=O)(=O)c1ccc(N)cc1`, the compound was called inactive in [2]. Also, the activity change, negative = inhibition is -1.25% (inactive) in [1] (at 25.7 µM (top of the series)) and 7% (inactive) in assay [1] (at 57.5 µM (top of the series)). Besides, the max response in assay [1] (setting [11]) was 0.487% and 9.27%; in assay [1] (setting [12]), -1.3% and 19.7%.
With `CC(=O)OCC(COC(C)=O)OC(C)=O`, the compound was classed as inactive in [2].
